High-throughput results deposited in PubChem by National Center for Advancing Translational Sciences (NCATS).
IL-1B inflam inh – inhibitors of inflammasome signaling (IL-1 beta secretion); THP-1 LPS/ATP IL-1B secretion, AlphaLISA, 16 h; active compounds read low; activity change, % at 57.5 µM; hit rate 4.7% among 360,000; AID 743279; in the data active means activity change below about -50%; inconclusive means mostly about -30% to -49%; further: on the % scale 0 is the no-effect control and ±100 the full control effect
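THP-1 cells pretreated 1 hr with compounds (up to 57.5 uM final), then stimulated with LPS (250 ng/mL final) plus ATP (1.25 mM final); secreted IL-1B measured by AlphaLISA after 16 hr, decreased signal indicating inhibition.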
TGFb inhibitor – blocks TGF-b signaling; hit rate 1.2% among 410,000; HepG2 CAGA-GFP TGF-b/SMAD3 reporter, GFP fluorescence, 18 h; TGF-beta stimulated, 500 pg/mL final; Potency, µM (highest dose often 46.1 µM), inactives show at the highest dose activity, negative = inhibition, hits mostly inhibitors; further: potency means the concentration at half of the fitted maximal effect; on the % scale 0 is the no-effect control and ±100 the full control effect; nearly all actives have a fitted effect of over 65% in size
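Per well, imaged GFP fluorescence of HEPG2 CAGA-GFP cells gives the signal; cells get compound, then TGF-beta (500 pg/mL final), 18 h at 37 degrees C; %Activity versus -TGF-beta and +DMSO controls.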
DT40 TDP1 no CPT – qHTS for Inhibitors of human tyrosyl-DNA phosphodiesterase 1 (TDP1): qHTS in cells in absence of CPT; Potency, µM (highest dose often 46.2 µM), for the others: at the top dose activity change, negative = growth inhibition, usual class: inhibitors; AID 686978, 2013; hit rate 15% among 420,000; DT40 Tdp1-/- hTDP1 cells, no CPT, ATP luminescence, 48 h; further: potency means the concentration at half of the fitted maximal effect; on the % scale 0 is the no-effect control and ±100 the full control effect; nearly all actives have a fitted effect of over 55% in size
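Cells were dispensed at 400 per well, compounds added by pin tool, plates incubated ≥48 hr at 37 °C, then CellTiter-Glo added for 30 min at room temperature before luminescence reading. Line: DT40 Tdp1-/- complemented with hTDP1; camptothecin omitted.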
DT40 TDP1 CPT – DT40-hTDP1 cell growth loss with CPT; AID 686979; Potency, µM (doses to about 46.2 µM), inactives show at the top dose activity change, negative = growth inhibition, most hits filed as inhibitors; hit rate 12% among 420,000; chicken DT40 Tdp1-/-;hTDP1 cells + 20 nM CPT, ATP luminescence, 48 h; further: potency means the concentration at half of the fitted maximal effect; on the % scale 0 is the no-effect control and ±100 the full control effect; nearly all actives have a fitted effect of over 55% in size
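Chicken DT40 Tdp1-/- cells stably complemented with human TDP1 were seeded at 400 cells/well in medium containing 20 nM camptothecin, exposed to pin-transferred compounds, and grown at 37 °C for at least 48 hr. Viability was read as ATP luminescence.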
TDP1 block – inhibitors of human tyrosyl-DNA phosphodiesterase TDP1; Q9NUW8; Potency, µM (series often up to 130 µM), for the others: at the top dose activity change, negative = inhibition, actives largely listed as inhibitors; hit rate 0.28% among 350,000; recombinant TDP1, AlphaScreen DNA substrate cleavage; further: potency means the concentration at half of the fitted maximal effect; on the % scale 0 is the no-effect control and ±100 the full control effect; nearly all actives have a fitted effect of over 40% in size
Target sequence (Q9NUW8 whole entry, looked up): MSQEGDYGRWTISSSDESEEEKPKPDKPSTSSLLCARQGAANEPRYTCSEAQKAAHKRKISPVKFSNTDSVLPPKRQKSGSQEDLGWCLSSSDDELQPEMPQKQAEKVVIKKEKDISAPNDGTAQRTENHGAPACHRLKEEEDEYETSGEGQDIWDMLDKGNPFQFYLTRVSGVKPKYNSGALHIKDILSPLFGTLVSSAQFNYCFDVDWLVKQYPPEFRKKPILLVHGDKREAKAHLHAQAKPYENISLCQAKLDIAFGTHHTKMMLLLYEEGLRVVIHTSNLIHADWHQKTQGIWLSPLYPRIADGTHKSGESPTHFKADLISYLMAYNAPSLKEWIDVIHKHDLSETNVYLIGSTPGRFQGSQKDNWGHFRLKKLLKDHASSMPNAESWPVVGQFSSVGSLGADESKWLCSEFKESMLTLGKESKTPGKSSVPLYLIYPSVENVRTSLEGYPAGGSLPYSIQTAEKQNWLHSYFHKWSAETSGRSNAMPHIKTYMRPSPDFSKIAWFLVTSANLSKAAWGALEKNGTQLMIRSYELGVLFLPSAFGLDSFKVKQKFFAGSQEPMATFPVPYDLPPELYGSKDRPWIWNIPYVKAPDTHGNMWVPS
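Compounds were preincubated with Tdp1 (1 nM final) for 15 min at room temperature before substrate (15 nM final) started a 5 min reaction; beads (10 ug/ml final) were then added for 10 min before AlphaScreen detection.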
HepG2 tox – counter-screen for TGF-b inhibitors: cytotoxicity in HepG2 cells; AID 588856; HepG2 CAGA-GFP viability, ATP luminescence, 18 h; Potency, µM (titrated, usually from 46.1 µM), for inactives: top-dose activity change, negative = cytotoxicity, usual class: cytotoxic; hit rate 0.76% among 410,000; further: potency means the concentration at half of the fitted maximal effect
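CellTiter-Glo luminescence gave cytotoxicity after 18 hours at 37 degrees C. The cells were HepG2 CAGA-GFP in 1% FBS DMEM, stimulated with 500 pg/mL TGF-beta after compound addition. %Activity was normalised to no-cell wells (complete cell-killing) and DMSO (no toxicity), and curves were fitted and classified.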
Starred values were filed as active, the others as inactive; [ ] = remark or other dose. Most compounds without a hit are left out; they make up all but 18% or so of the library. Unless noted, the call rests on the fitted dose curve; in most records, active means well fitted curve in the direction sought with a large enough effect; inconclusive means small, poorly fitted or top-dose-only effect, or another doubt; inactive means no such curve, though single readings can be large; an effect the other way counts as inactive or inconclusive.

C=CCOC(=O)N1CCC2CC1c1c(-c3ccc(C(F)(F)F)cc3)cccc12 (stereo not given) was read as IL-1B inflam inh 40, TGFb inhibitor inconclusive, DT40 TDP1 no CPT inconclusive, DT40 TDP1 CPT 23µM* and HepG2 tox -34%.
For CC1CCC2C(=O)OC(Cc3ccccc3)CN2C1c1ccc(Br)cc1 (stereo not given) the results were TDP1 block 5%[21 µM].
For COC(=O)[C@@]1(Cc2ccc(F)cc2)[C@H]2c3cc(C(=O)N4CCCC4)n(Cc4cc(C)n(C)n4)c3C[C@H]2CN1C(=O)c1ccccc1 the results were IL-1B inflam inh -7, DT40 TDP1 no CPT 16µM*, DT40 TDP1 CPT 21µM* and TDP1 block 9%.
`Cc1ccc(NC(=S)N(CCCN2CCCC2)Cc2cccn2Cc2ccc(Cl)cc2)cc1Cl` gave IL-1B inflam inh -53*, TGFb inhibitor -4%, DT40 TDP1 no CPT 6.5µM*, DT40 TDP1 CPT inconclusive, TDP1 block 8% and HepG2 tox 1%.
Screening CC[n+]1c(/C=C/c2cc([N+](=O)[O-])ccc2O)ccc2ccccc21 returned IL-1B inflam inh -15, TGFb inhibitor -20%, DT40 TDP1 no CPT 23µM*, DT40 TDP1 CPT inconclusive and HepG2 tox -22%.
`CC(C)(C)c1csc(NC(=O)c2c(F)c(F)c(F)c(F)c2F)n1` gave IL-1B inflam inh -55*, TGFb inhibitor -15%, DT40 TDP1 no CPT inconclusive, DT40 TDP1 CPT inconclusive, TDP1 block 0% and HepG2 tox -20%.
COc1ccc(Cl)cc1NC(=O)C1CCN(S(=O)(=O)c2ccc3c(c2)CC(C)N3C(C)=O)CC1 (stereo not given) was read as TGFb inhibitor inconclusive, DT40 TDP1 no CPT 21µM*, DT40 TDP1 CPT 16µM*, TDP1 block 6% and HepG2 tox -1%.
Screening Cc1ncc2c(c1CNC(=O)c1ccc3c(c1)OCO3)CCN(C(=O)c1cn3ccccc3n1)C2 returned DT40 TDP1 no CPT -15% and DT40 TDP1 CPT 17%[9.04 µM].
For COc1cccc(NC(=S)N2CCN(S(=O)(=O)c3ccccc3)CC2)c1 the results were IL-1B inflam inh -8, TGFb inhibitor 0%, DT40 TDP1 no CPT 15%, DT40 TDP1 CPT -24%, TDP1 block 3% and HepG2 tox -3%.
`Clc1ccc2[nH]c3c(c2c1)CCc1cn[nH]c1-3` gave IL-1B inflam inh -22, TGFb inhibitor inconclusive, DT40 TDP1 no CPT 18µM*, DT40 TDP1 CPT inconclusive, TDP1 block 6% and HepG2 tox -25%.
Cc1ccc(-c2cc(C(F)(F)F)n3nc(C(=O)N4CCN5CCCC5C4)cc3n2)cc1 (stereo not given) was read as IL-1B inflam inh -62*, TGFb inhibitor 22%, DT40 TDP1 no CPT inconclusive, DT40 TDP1 CPT inconclusive, TDP1 block 2% and HepG2 tox -23%.
CC1CCc2c(sc3nnn(CC(=O)Nc4c(C(C)C)cccc4C(C)C)c(=O)c23)C1 (stereo not given) was read as TGFb inhibitor -12%, DT40 TDP1 no CPT 15µM*, DT40 TDP1 CPT inconclusive, TDP1 block 2% and HepG2 tox -12%.
COc1ccccc1NC(=O)C(C)OC(=O)CCC1CCCCC1 (stereo not given) was read as IL-1B inflam inh 5, TGFb inhibitor 3%, DT40 TDP1 no CPT inconclusive, DT40 TDP1 CPT 0% and HepG2 tox -5%.
`COc1cc(OC)cc(C(=O)NCC2CCCN(Cc3ccc(SC)cc3)C2)c1` (stereo not given) gave IL-1B inflam inh inconclusive, TGFb inhibitor -7%, DT40 TDP1 no CPT 16µM*, DT40 TDP1 CPT inconclusive and HepG2 tox -19%.
Screening CCOC(=O)c1c(N2C(=O)CC(Sc3ccccc3C(=O)O)C2=O)sc(C)c1C (stereo not given) returned IL-1B inflam inh -11, TGFb inhibitor -2%, DT40 TDP1 no CPT inconclusive, DT40 TDP1 CPT 23µM*, TDP1 block -8% and HepG2 tox 5%.
Cc1ccc(-c2nc(CS(=O)CC(=O)NCCC(C)C)c(C)o2)cc1 (stereo not given) was read as IL-1B inflam inh 0, TGFb inhibitor -21%, DT40 TDP1 no CPT -27%, DT40 TDP1 CPT inconclusive, TDP1 block 3% and HepG2 tox -41%.
Screening CC(C)OC(=O)N(C)C[C@@H]1OCc2cnnn2CCCC(=O)N([C@H](C)CO)C[C@@H]1C returned IL-1B inflam inh 3, TGFb inhibitor 1%, DT40 TDP1 no CPT 0%, DT40 TDP1 CPT -1% and HepG2 tox 1%.
`CCN1CCN(S(=O)(=O)c2ccc(Cl)c(C(=O)N(CC)CC(=O)Nc3ccc(OC)cc3)c2)CC1` gave IL-1B inflam inh 1, TGFb inhibitor -5%, DT40 TDP1 no CPT 0%, DT40 TDP1 CPT -23%, TDP1 block -5% and HepG2 tox -7%.
Screening C=C1c2ccccc2O[C@H](C(=O)OCC)[C@@H]1C1CCCCC1 returned IL-1B inflam inh 48, TGFb inhibitor -5%, DT40 TDP1 no CPT inconclusive, DT40 TDP1 CPT inconclusive, TDP1 block -9%[56.1 µM] and HepG2 tox 2%.
For Cc1ccc(NC(=O)c2ccc(NC(=O)c3ccccc3)cc2)cc1C the results were IL-1B inflam inh 0, TGFb inhibitor inconclusive, DT40 TDP1 no CPT inconclusive, DT40 TDP1 CPT 13µM*, TDP1 block 4% and HepG2 tox -46%.
For CCOc1ccc(CNC(=O)C2CCN(S(=O)(=O)N3CCC(C)CC3)CC2)cc1OC the results were IL-1B inflam inh 13, TGFb inhibitor 0%, DT40 TDP1 no CPT inconclusive, DT40 TDP1 CPT -13%, TDP1 block 3% and HepG2 tox 0%.
`COc1cc(CNC(=O)c2cc3ccccc3oc2=O)cc(OC)c1OC` gave IL-1B inflam inh 48, TGFb inhibitor 0%, DT40 TDP1 no CPT 0%, DT40 TDP1 CPT -8% and HepG2 tox -28%.
Screening Cc1ccc(CNC(=O)c2cc(S(=O)(=O)N3CCCCC3)cn2C)cc1 returned TGFb inhibitor -1%, DT40 TDP1 no CPT 21µM*, DT40 TDP1 CPT inconclusive, TDP1 block 8% and HepG2 tox -4%.
`CN(Cc1ccc(Cl)cc1)C(=O)c1ccc(S(=O)(=O)NCc2ccco2)cc1` gave IL-1B inflam inh -9, TGFb inhibitor inconclusive, DT40 TDP1 no CPT -24%, DT40 TDP1 CPT inconclusive, TDP1 block 5% and HepG2 tox -25%.
C=C[C@@H]1c2c(F)cccc2N(S(=O)(=O)c2ccc(C)cc2)[C@H](c2ccc(C(=O)OC)cc2)C1(C#N)C#N was read as IL-1B inflam inh 50, TGFb inhibitor inconclusive, DT40 TDP1 no CPT inconclusive, DT40 TDP1 CPT inconclusive, TDP1 block 1% and HepG2 tox -19%.
